This note sets out measurements from the supplement of paper PMC12645437, “Orthogonal IMiD-Degron Pairs Induce Selective Protein Degradation in Cells” (ACS Chemical Biology, 2025).

Over roughly 8,300 sequences, “log2 fold change of degron read counts, EGFP-low vs EGFP+ sorted cells (limma voom), compound-induced degradation” has its median near -1.1; the highest 2% begin near 3.2. This is one part of a sample in which the highest values are shown more often than they occur.

In the experiment the target is T1, CRBN, Q96SW2.
T1 chain: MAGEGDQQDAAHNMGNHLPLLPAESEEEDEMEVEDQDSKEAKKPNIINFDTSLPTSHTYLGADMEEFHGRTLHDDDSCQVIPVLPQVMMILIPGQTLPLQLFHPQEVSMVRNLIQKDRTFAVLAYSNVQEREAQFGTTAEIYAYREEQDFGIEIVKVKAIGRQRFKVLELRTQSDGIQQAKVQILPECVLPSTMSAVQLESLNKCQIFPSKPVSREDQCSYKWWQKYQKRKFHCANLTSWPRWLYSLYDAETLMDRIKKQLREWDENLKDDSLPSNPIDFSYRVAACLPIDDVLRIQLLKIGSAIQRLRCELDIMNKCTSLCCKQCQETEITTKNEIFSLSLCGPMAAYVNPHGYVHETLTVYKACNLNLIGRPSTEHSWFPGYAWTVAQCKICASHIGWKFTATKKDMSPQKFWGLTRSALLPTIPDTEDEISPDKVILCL
The experiment can be described thus: log2 fold change of degron read counts, EGFP-low vs EGFP+ sorted cells (limma voom), compound-induced degradation; higher = more compound-induced degradation of the degron-EGFP fusion; degrons are variants of IKZF1/3 zinc finger 2; compound dose not given here. The conditions noted are these: Jurkat, 18 h. The method, then: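 Pooled library of 8380 IKZF3 ZF2 degron mutants (positions 146-167 varied within the IKZF3 130-189 degron; only the varied core is printed, flanks not printed) fused to EGFP with IRES-mCherry, lentivirally expressed in Jurkat cells. mCherry+ cells were treated with one IMiD compound for 18 h (dose not stated) and FACS-sorted into EGFP-low and EGFP+ populations. Degron sequences were counted by NGS, and log2FC (EGFP-low vs EGFP+) was estimated by limma voom over 3 biological replicates.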

Setting [1] is: compound: compound 19 (5-tert-butyl-thalidomide).
Where [2] appears, read: compound: compound 22 (5-morpholino-thalidomide).
[3] abbreviates: compound: compound 33 (diphenyl IMiD analogue).
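Note: pooled lentiviral library of zinc finger degron-EGFP fusions in mCherry-positive Jurkat cells, FACS-sorted after compound exposure, with degron abundance counted by next-generation sequencing.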

In the case of FECNQCGRAFTQKGNLLRHIKL [46F_47E_49N_50Q_52G_53R_54A_55F_67L_, Q9UKT9], the “log2 fold change of degron read counts” value reads like this: under setting [1], -3.75; under setting [2], -4.2; under setting [3], -2.96; (compound: thalidomide) -3.19.

LQCNQCGFPCTQKGNLLRHIKL [46L_47Q_49N_50Q_52G_53F_54P_55C_67L_, Q9UKT9]: the “log2 fold change of degron read counts” value is, setting by setting: under setting [1], -2.34; under setting [2], -3; under setting [3], -2.68; (compound: thalidomide) -1.74.

Turning to FQCDQCGALFTQKGNLLRHIKL [46F_47Q_49D_50Q_52G_53A_54L_55F_67L_, Q9UKT9], the “log2 fold change of degron read counts” value is -3.22 under setting [1], -2 under setting [2], -1.8 under setting [3] and -0.219 (compound: thalidomide).

For FGCPQCGAMFTQKGNLLRHIKL [46F_47G_49P_50Q_52G_53A_54M_55F_67L_, Q9UKT9], the “log2 fold change of degron read counts” value runs as follows: under setting [1], 1.86; under setting [2], -1.68; under setting [3], 0.259; (compound: thalidomide) -2.04.

Take LICEICGFVCTQKGNLLRHIKL [46L_47I_49E_50I_52G_53F_54V_55C_67L_, Q9UKT9]: the “log2 fold change of degron read counts” value is -0.507 under setting [1], 0.245 under setting [2], 1.34 under setting [3] and 1.57 (compound: thalidomide).

As to FECNQCGANFTQKGNLLRHIKL [46F_47E_49N_50Q_52G_53A_54N_55F_67L_, Q9UKT9], the “log2 fold change of degron read counts” value was -3.06 under setting [1], -3.6 under setting [2], -1.14 under setting [3] and -1.62 (compound: thalidomide).

As to FTCDICGAQFTQKGNLLRHIKL [46F_47T_49D_50I_52G_53A_54Q_55F_67L_, Q9UKT9], the “log2 fold change of degron read counts” value is, setting by setting: under setting [1], -0.504; under setting [2], 1.41; under setting [3], 1.33; (compound: thalidomide) 1.15.

With FHCDICGAQFTQKGNLLRHIKL [46F_47H_49D_50I_52G_53A_54Q_55F_67L_, Q9UKT9], the “log2 fold change of degron read counts” value reads like this: under setting [1], 1.04; under setting [2], 1.14; under setting [3], -0.0246; (compound: thalidomide) -1.24.

Consider FFCDICGAQFTQKGNLLRHIKL [46F_47F_49D_50I_52G_53A_54Q_55F_67L_, Q9UKT9], for which the “log2 fold change of degron read counts” value runs as follows: under setting [1], 3.41; under setting [2], 3.28; under setting [3], 1.67; (compound: thalidomide) 0.0187.

With FQCDICGAQFTQKGNLLRHIKL [46F_47Q_49D_50I_52G_53A_54Q_55F_67L_, Q9UKT9], the “log2 fold change of degron read counts” value runs as follows: under setting [1], -0.785; under setting [2], 1.6; under setting [3], 1.09; (compound: thalidomide) 2.9.

On to FLCDICGAQFTQKGNLLRHIKL [46F_47L_49D_50I_52G_53A_54Q_55F_67L_, Q9UKT9], for which the “log2 fold change of degron read counts” value reads like this: under setting [1], -0.363; under setting [2], -1.53; under setting [3], 0.682; (compound: thalidomide) 0.0613.

As to FDCDICGAQFTQKGNLLRHIKL [46F_47D_49D_50I_52G_53A_54Q_55F_67L_, Q9UKT9], the “log2 fold change of degron read counts” value was 0.389 under setting [1], -1.35 under setting [2], -1.71 under setting [3] and -1.04 (compound: thalidomide).

With FWCDICGAQFTQKGNLLRHIKL [46F_47W_49D_50I_52G_53A_54Q_55F_67L_, Q9UKT9], the “log2 fold change of degron read counts” value under setting [1] was 2.88, the “log2 fold change of degron read counts” value under setting [2] was found to be 3.68, the “log2 fold change of degron read counts” value under setting [3] worked out at 1.52 and the “log2 fold change of degron read counts” value (compound: thalidomide) came to 0.174.

With FYCDICGAQFTQKGNLLRHIKL [46F_47Y_49D_50I_52G_53A_54Q_55F_67L_, Q9UKT9], the “log2 fold change of degron read counts” value was 3.18 under setting [1], 3.55 under setting [2], 2.11 under setting [3] and -0.00703 (compound: thalidomide).

Take FCCDICGAQFTQKGNLLRHIKL [46F_47C_49D_50I_52G_53A_54Q_55F_67L_, Q9UKT9]: the “log2 fold change of degron read counts” value reads like this: under setting [1], 1.75; under setting [2], 1.58; under setting [3], 1.41; (compound: thalidomide) 0.205.

With FSCPQCGARFTQKGNLLRHIKL [46F_47S_49P_50Q_52G_53A_54R_55F_67L_, Q9UKT9], the “log2 fold change of degron read counts” value reads like this: under setting [1], 0.264; under setting [2], -0.514; under setting [3], -0.493; (compound: thalidomide) -0.61.

Take LRCPICGFHCTQKGNLLRHIKL [46L_47R_49P_50I_52G_53F_54H_55C_67L_, Q9UKT9]: the “log2 fold change of degron read counts” value reads like this: under setting [1], -0.0105; under setting [2], 0.25; under setting [3], 1.59; (compound: thalidomide) 2.32.

For FECEICGHTFTQKGNLLRHIKL [46F_47E_49E_50I_52G_53H_54T_55F_67L_, Q9UKT9], the “log2 fold change of degron read counts” value runs as follows: under setting [1], -3.53; under setting [2], -3.12; under setting [3], -2.68; (compound: thalidomide) -2.57.

With FECNVCGACFTQKGNLLRHIKL [46F_47E_49N_50V_52G_53A_54C_55F_67L_, Q9UKT9], the “log2 fold change of degron read counts” value runs as follows: under setting [1], -1.77; under setting [2], -2.3; under setting [3], 0.438; (compound: thalidomide) 0.297.

As for FSCEICGAIFTQKGNLLRHIKL [46F_47S_49E_50I_52G_53A_54I_55F_67L_, Q9UKT9], the “log2 fold change of degron read counts” value runs as follows: under setting [1], 2.19; under setting [2], 1.4; under setting [3], 1.65; (compound: thalidomide) 0.91.

For the sequence FACEICGAIFTQKGNLLRHIKL [46F_47A_49E_50I_52G_53A_54I_55F_67L_, Q9UKT9], the “log2 fold change of degron read counts” value reads like this: under setting [1], 3.52; under setting [2], 1.96; under setting [3], 0.532; (compound: thalidomide) 0.207.

Consider FYCEICGAIFTQKGNLLRHIKL [46F_47Y_49E_50I_52G_53A_54I_55F_67L_, Q9UKT9], for which the “log2 fold change of degron read counts” value runs as follows: under setting [1], 3.43; under setting [2], 3.53; under setting [3], 2.4; (compound: thalidomide) 0.401.

In the case of FWCEICGAIFTQKGNLLRHIKL [46F_47W_49E_50I_52G_53A_54I_55F_67L_, Q9UKT9], the “log2 fold change of degron read counts” value worked out at 3.17 under setting [1], 3.55 under setting [2], 2.41 under setting [3] and 0.519 (compound: thalidomide).

Consider FGCEICGAIFTQKGNLLRHIKL [46F_47G_49E_50I_52G_53A_54I_55F_67L_, Q9UKT9], for which the “log2 fold change of degron read counts” value stood at 2.93 under setting [1], 2.72 under setting [2], 1.73 under setting [3] and 0.804 (compound: thalidomide).

On to FECEICGAIFTQKGNLLRHIKL [46F_47E_49E_50I_52G_53A_54I_55F_67L_, Q9UKT9], for which the “log2 fold change of degron read counts” value under setting [1] is -1.24, the “log2 fold change of degron read counts” value under setting [2] is -1.08, the “log2 fold change of degron read counts” value under setting [3] amounted to 1.05 and the “log2 fold change of degron read counts” value (compound: thalidomide) was found to be 2.4.

On to FDCEICGAIFTQKGNLLRHIKL [46F_47D_49E_50I_52G_53A_54I_55F_67L_, Q9UKT9], for which the “log2 fold change of degron read counts” value under setting [1] was -0.448, the “log2 fold change of degron read counts” value under setting [2] is -0.893, the “log2 fold change of degron read counts” value under setting [3] was -0.134 and the “log2 fold change of degron read counts” value (compound: thalidomide) was -0.014.

FNCEICGAIFTQKGNLLRHIKL [46F_47N_49E_50I_52G_53A_54I_55F_67L_, Q9UKT9]: the “log2 fold change of degron read counts” value is 0.366 under setting [1], -0.376 under setting [2], -0.467 under setting [3] and -0.484 (compound: thalidomide).

Take FICEICGAIFTQKGNLLRHIKL [46F_47I_49E_50I_52G_53A_54I_55F_67L_, Q9UKT9]: the “log2 fold change of degron read counts” value by setting is: under setting [1], -0.706; under setting [2], 0.427; under setting [3], 2.23; (compound: thalidomide) 1.71.

With FHCEICGAIFTQKGNLLRHIKL [46F_47H_49E_50I_52G_53A_54I_55F_67L_, Q9UKT9], the “log2 fold change of degron read counts” value under setting [1] worked out at 1.06, the “log2 fold change of degron read counts” value under setting [2] is 0.746, the “log2 fold change of degron read counts” value under setting [3] was 0.49 and the “log2 fold change of degron read counts” value (compound: thalidomide) is -0.388.

For FFCEICGAIFTQKGNLLRHIKL [46F_47F_49E_50I_52G_53A_54I_55F_67L_, Q9UKT9], the “log2 fold change of degron read counts” value under setting [1] was determined as 3.4, the “log2 fold change of degron read counts” value under setting [2] was determined as 3.61, the “log2 fold change of degron read counts” value under setting [3] was 1.62 and the “log2 fold change of degron read counts” value (compound: thalidomide) was 0.938.

Consider FRCEICGAIFTQKGNLLRHIKL [46F_47R_49E_50I_52G_53A_54I_55F_67L_, Q9UKT9], for which the “log2 fold change of degron read counts” value runs as follows: under setting [1], -1.64; under setting [2], -0.637; under setting [3], 1.17; (compound: thalidomide) 1.56.
